Rows were chosen to be rich in hits. Some 4.1% of all compounds tested hit in one or more screens of this group.
hcDAF12 agonist = activators of H. contortus DAF-12 nuclear receptor; HEK293 hcDAF-12 lit1-tk-luc reporter, luminescence; 0% DMSO, 100% Δ7-dafachronic acid; activation, % at 6.8 µM; 370,000 compounds, 1.4% hits; AID 652067;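 active = activation above the mean of all tested compounds plus 3 SD, cut at about 5.5% in these data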
DAX1 inh-1 = inhibitors of human orphan nuclear receptor DAX1 (NR0B1). HEK293 Gal4-DAX1 luciferase reporter, luminescence. inhibition, % at 6.75 µM. 340,000 compounds, 0.99% hits. AID 504766;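 active = inhibition above the mean over all tested compounds plus 3 SD, cut at about 4.2% in these data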;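 note: inhibition shows as a rise in luminescence from relieved DAX1 repression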
Target sequence (P51843 207-470 limits assumed): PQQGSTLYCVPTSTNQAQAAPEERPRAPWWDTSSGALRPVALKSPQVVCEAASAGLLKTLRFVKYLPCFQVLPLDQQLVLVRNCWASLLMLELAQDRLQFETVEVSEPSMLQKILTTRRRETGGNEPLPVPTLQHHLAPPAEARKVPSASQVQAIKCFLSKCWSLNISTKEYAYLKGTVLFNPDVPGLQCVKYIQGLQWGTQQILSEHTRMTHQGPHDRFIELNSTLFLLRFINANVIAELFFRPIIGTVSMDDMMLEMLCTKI
hgDAF-12 ag = agonists of H. glycines DAF-12 nuclear receptor; HEK293 GAL4-hgDAF12 UAS-luciferase reporter, agonist luminescence; normalized to butyrate control; activation, % at 6.8 µM; 370,000 compounds, 1.8% hits;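 active = activation above a cutoff set at the mean of all screened compounds plus 3 SD, cut at about 10% in these data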
DAX1 inh-2 = blocks DAX1 repression of SF-1 activated StAR promoter | HEK293T StAR-luciferase reporter, SF-1/DAX-1 repression relief | inhibition, % at 6.8 µM | 370,000 compounds, 1.1% hits;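 active = inhibition above the mean over all tested compounds plus 3 SD, cut at about 3.6% in these data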;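 note: higher inhibition means more luminescence from relief of DAX-1 repression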
ssDAF12 agonist = S. stercoralis DAF-12 activation, primary screen; 370,000 compounds, 1% hits; activation, % at 6.8 µM; HEK293 ssDAF-12/GRIP1 lit1-tk-luc reporter, luminescence; % of 3 µM dafachronic acid response; AID 652126;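 active = activation above the mean over all tested compounds plus 3 SD, cut at about 0.9% in these data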
A number is an active result; n = inactive; x = not tested or not shown.

SMILES	hcDAF12 agonist	DAX1 inh-1	hgDAF-12 ag	DAX1 inh-2	ssDAF12 agonist
C[N+]1(C)CC2=Cc3ccccc3CC2C1 (stereo unspecified)	n	4.8	n	n	n
COc1ccc(-n2cnc3sc(-c4ccccc4)cc3c2=O)cc1	n	5.0	n	n	n
CCn1c2ccccc2c2cc(NC(=O)COC(=O)c3cccc(F)c3)ccc21	n	x	n	n	n
O=[N+]([O-])c1ccc(C(O)CSC(=S)N2CCCCC2)cc1 (stereo unspecified)	n	5.4	n	n	n
COc1ccccc1Cc1c(-c2ccc(C#N)cc2)nc2ccc(Br)cn12	6.0	x	n	n	n
O=C(O)c1ccc(N=NN2CCCCCC2)cc1	n	n	11	n	n
CCOC(=O)c1c(C)oc2c1c(C=NCC1CCCO1)c(O)c1ccccc12 (stereo unspecified)	n	6.6	n	n	n
C[C@H](CO)N1C[C@H](C)[C@@H](CN(C)S(C)(=O)=O)OCc2cn(nn2)CCCC1=O	n	x	n	n	n
CCc1ccc(NC(=O)c2ccc3nc(N)sc3c2)cc1	n	n	n	n	n
Cc1ccc(C(=O)NCC(=O)NC2CCC(C)CC2)s1 (stereo unspecified)	n	n	n	n	n
N/C(=N\OC(=O)COc1ccccc1)c1ccccn1	n	n	11	n	n
C[C@]12c3[nH]c4ccc(Cl)cc4c3CCN1C(=O)[C@@H](CC(=O)NCCCn1ccnc1)C[C@@H]2C(=O)N1CCCCC1	n	n	n	n	n
CCOC(=O)Cn1nnnc1C(C(C)C)N(Cc1cccs1)Cc1cc2cc(C)ccc2[nH]c1=O (stereo unspecified)	n	4.3	n	n	n
CC1CCCCC1NC(=O)COC(=O)C12CC3CC(CC(Cl)(C3)C1)C2 (stereo unspecified)	n	6.0	n	n	n
O=C(NNC(=O)c1ccc2c(c1)OCO2)NC1CCCCC1	n	n	n	n	n
O=C(Nc1ccccc1C(=O)O)c1ccc(NC(=O)C2CC2)cc1	n	n	n	n	n
c1ccc(Nc2ccnc(Nc3ccccc3)n2)cc1	n	n	11	n	n
O=C(COc1ccccc1Br)NC1CC1	n	n	n	n	n
Cc1cc(C)c2c(n1)sc1c(=O)n(Cc3ccc(F)cc3)cnc12	n	4.5	n	n	n
Cc1cccc(Cl)c1NC(=O)N(C)c1ccccc1	n	x	n	n	n
CCN(CCn1cccn1)C(=O)c1cc(COc2ccc(F)c(F)c2)on1	n	n	n	n	n
Cc1cccc(C)c1NC(=O)CN1CCCC1	n	4.5	n	n	n
Cn1cc(-c2nc3ccccc3[nH]2)c2ccccc21	n	n	n	n	n
CC1CC(=O)c2cnc(Nc3ccccc3)nc2C1 (stereo unspecified)	n	n	n	4.0	n
CCc1ccc(NC(=O)C(=O)N/N=C(\C)CC(=O)Nc2ccc(OC)cc2)cc1	n	n	n	n	n
SMILES	hcDAF12 agonist	DAX1 inh-1	hgDAF-12 ag	DAX1 inh-2	ssDAF12 agonist
COC(=O)c1ccc(C(=O)OC)c(NC(=O)COC(=O)CCOc2ccc(C)cc2)c1	n	n	n	n	n
COC(=O)C[C@@H]1CC[C@H]2[C@@H](COc3ccc(NC(=O)Nc4ccc(C)cc4)cc3C(=O)N2C)O1	n	x	n	n	n
Cc1ccccc1N1CCN(S(=O)(=O)c2ccc3c(c2)n(C)c(=O)c(=O)n3C)CC1	n	x	n	n	n
COc1ccc(C(=O)NNC(=O)CCc2nc3ccccc3c(=O)[nH]2)cc1	n	n	n	n	n
Cc1csc(NC(=O)c2cc(C)oc2C)n1	n	n	n	n	0.9
CNNC(=O)C(=O)NNS(=O)(=O)c1ccccc1	n	5.8	n	n	n
Cc1ccsc1/C=C(\C#N)C(=O)Nc1c(C)n(C)n(-c2ccccc2)c1=O	n	4.8	n	n	n
O=C(CCn1nnc(-c2cccs2)n1)NCc1cccs1	n	x	n	n	n
COc1cccc(C(=O)N[C@H](C(=O)N2CCC[C@H]2C(=O)NCc2ccccc2)c2ccccc2)c1	n	x	n	n	n
COc1cc2c(oc(=O)c3cc(C)cc(OC)c32)c2c(C3OC(C)C(O)C(C)(O)C3O)ccc(O)c12 (stereo unspecified)	n	n	n	n	n
O=C(NC1CCS(=O)(=O)C1)/C(=C/c1ccc(Cl)cc1)NC(=O)c1ccccc1 (stereo unspecified)	n	4.8	n	n	n
COc1ccc(NC(=O)c2ccccc2NC(=O)CSc2ccc(C)cc2)cc1	5.9	n	n	n	n
CCC(C)N1CC23C=CC(O2)C(C(=O)OC)C3C1=O (stereo unspecified)	n	6.7	n	n	n
Cc1ccc(N2N=C(c3ccc(F)cc3)CC2c2ccco2)cc1 (stereo unspecified)	n	5.1	n	n	n
O=C(O/N=C(\c1ccccc1)c1ccncc1)c1ccccc1Cl	n	n	n	n	n
Cc1ccc2nc(SCC(=O)Nc3ccc(F)c([N+](=O)[O-])c3)[nH]c2c1	n	n	n	n	n
O=[N+]([O-])c1ccc(COc2cccc(CO)c2)cc1	n	x	n	n	n
COc1ccc(/C(C)=N/Nc2nncc3ccccc23)cc1	n	n	n	n	n
CCS(=O)(=O)N1Cc2ccccc2CC1C(=O)Nc1ccc(OC)c(OC)c1 (stereo unspecified)	n	n	n	n	n
S=C(Nc1ccc2[nH]ccc2c1)NC1CCCCC1	n	4.7	n	n	n
CCOC(=O)c1nn(-c2ccc3c(c2)CCN3C(C)=O)cc1O	n	n	n	3.9	n
COc1cc(NS(=O)(=O)c2ccc(N/C=C\C(=O)c3ccc(F)cc3)cc2)nc(OC)n1	6.4	n	n	n	n
O=C(/C=C/c1ccccc1)NCC1(c2ccccc2)CCOCC1	n	5.0	n	n	n
CC(C)c1ccccc1NC(=O)COC(=O)COc1ccccc1[N+](=O)[O-]	n	n	n	n	1.9
N/C(=N\OC(=O)CSc1ccccc1)c1ccncc1	5.7	n	n	n	n
SMILES	hcDAF12 agonist	DAX1 inh-1	hgDAF-12 ag	DAX1 inh-2	ssDAF12 agonist
CCOc1ccc(N=Cc2ccc3ccccc3c2)cc1	n	n	n	n	n
COc1ccccc1N1CCN(/N=C/C=C\c2ccco2)CC1	n	n	n	4.1	n
Cc1ccnc(NC(=O)Nc2ccc3c(c2)N(C)C(=O)CS3)c1	n	n	10	n	n
O=C(O)/C(=C\c1ccc(-c2ccccc2[N+](=O)[O-])o1)c1ccccc1	5.7	n	n	n	0.9
CN(C)c1ccc(C(O)Cc2nc3ccccc3n2C)cc1 (stereo unspecified)	5.6	n	n	n	n
Cc1c(C(=O)Nc2nnc(C3CC3)s2)oc2ccccc12	6.4	n	11	n	n
CCC(=O)Nc1ccc(C(=O)N/N=C/c2cc(Br)c(OC)cc2OC)cc1	n	n	n	n	1.9
O=C(c1cccs1)N(CCN1CCCCC1)CC1CCCN(C2CCCC2)C1 (stereo unspecified)	n	n	n	n	0.9
Cc1cc(-c2ccc(Cl)cc2)n2nc(C)cc2n1	n	n	n	n	n
CN(C)CCNC(=O)c1sc2cccc(F)c2c1Cl	n	n	n	n	n
CSCCC(NC(=O)c1ccc(Cl)cc1)C(=O)OCC(C)=O (stereo unspecified)	n	5.6	n	n	n
